CHOP inhibitor: inhibitors of CHOP induction in ER stress response; AID 2732; CHO-K1 CHOP-promoter luciferase, tunicamycin-induced, 15-18 h; actives 3.8% (n = 220,000); inhibition, % at 10 µM;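 active means compounds that reduced the stress-induced luciferase reporter signal by more than about 70% of percent inhibition, limit read from the data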;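 further: 0% = tunicamycin plus vehicle and 100% = wells without tunicamycin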
RAM inhibit: yeast RAM network inhibition; S. cerevisiae dse1pr::URA3 reporter, 5-FOA growth OD615, 2 d; analog-sensitive cbk1-as2 kinase mutant strain; inhibition, % at 50 µM; actives 1.8% (n = 190,000); AID 868;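 active means inhibition above a set limit, 3 SD over mean compound inhibition, cut at about 8.4% in these data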;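 further: 0% = DMSO-only wells with no growth and 100% = 10 µM 1-NA-PP1 full growth; inhibition rescues growth on 5-FOA so higher OD means more RAM inhibition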
L major viab: inhibitors of Leishmania major promastigote growth; AID 1063; inhibition, % at 10 µM; Leishmania major promastigotes, resazurin fluorescence viability; actives 9% (n = 200,000); in the data active means inhibition above about 50%;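 further: promastigotes grown with compound for 44 hours at 28 °C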
WT yeast gro inh: growth inhibition of WT yeast, mitochondrial fusion screen; AID 1362; mitochondrial fusion phenotypic screen, WT strain; actives 2.1% (n = 190,000); inhibition, % at 10 µM; in the data active means inhibition above about 58%; tested in S. cerevisiae
Starred values were filed as active, the others as inactive; . = no result given. Most compounds without a hit are left out; they make up all but 13% or so of the library.

SMILES | CHOP inhibitor | RAM inhibit | L major viab | WT yeast gro inh
O=[N+]([O-])c1cccc(S(=O)(=O)Nc2nc3ccccc3nc2Nc2cccc(S(=O)(=O)N3CCCCC3)c2)c1 | 82* | 4 | -5 | -21
O=C(Nc1ccc2c(c1)OCO2)C1CCN(S(=O)(=O)c2cccc3cccnc23)CC1 | -29 | 5 | 4 | -1
CC(C)CCn1c(=O)[nH]c2ccccc21 | 5 | . | . | .
COC(=O)c1c(C)[nH]c(C(=O)/C=C/c2ccccc2F)c1C | -35 | . | . | .
Cc1cc(Br)ccc1NC(=S)N1CCOCC1 | 16 | . | . | .
Cc1ccc(N(C(=O)c2ccccc2Cl)C2=NC(C)CS2)c(C)c1 (stereo unspecified) | 31 | 6 | 94* | 72*
Cc1ccc(-c2ccc(/C=N/N=C3/NC(=O)C(CC(=O)O)S3)o2)c([N+](=O)[O-])c1 (stereo unspecified) | -6 | 7 | 100* | -6
C=CCC(CC(O)COCCC)C(=O)NNC(=S)Nc1ccccc1 (stereo unspecified) | -4 | . | . | .
CCOC(=O)C1=C(N)OC2=C(C(=O)CCC2)C1c1cccnc1 (stereo unspecified) | -14 | 0 | -2 | -6
Cc1nnc(SC(=O)N2c3ccccc3Sc3ccccc32)s1 | 24 | 0 | 63* | -7
CC(C)=CCN1CCN(Cc2nc(-c3ccccc3)cs2)CC1CCO (stereo unspecified) | 16 | -1 | 70* | 5
COc1cc(OC)cc(C(=O)Nn2c(C)nc3ccccc3c2=O)c1 | 2 | 0 | -2 | -7
N=c1n(CCN2CCCCC2)c2ccccc2n1CC(O)c1ccc(Cl)c(Cl)c1 (stereo unspecified) | -21 | 2 | 100* | -11
Cc1nn(C(C)(C)C)c(OC(=O)c2ccc(Br)o2)c1Sc1ccccc1 | 67 | 11* | 15 | 12
CCC(C)c1ccc(NC(=S)Nc2ccc(OC)cc2C)cc1 (stereo unspecified) | 43 | 5 | 37 | 75*
OCC1(CO)COC(c2ccccc2)=N1 | 5 | 0 | 4 | -2
OC(CN1CCN(Cc2ccccc2)CC1)Cn1c2ccccc2c2ccccc21 (stereo unspecified) | 64 | 0 | 81* | 43
COc1ccc(CN2CCN(C(=O)c3ccco3)CC2)cc1OCc1ccccc1 | 10 | 1 | 87* | 13
O=c1c(Cl)c(N2CCN(S(=O)(=O)c3ccc(F)cc3)CC2)cnn1-c1cccc(Cl)c1 | 7 | 5 | 98* | 15
O=C(c1ccc(Br)cc1)N(Cc1nc2ccccc2c(=O)[nH]1)C1CCCC1 | 52 | 2 | 14 | 42
COc1ccccc1N1CCN(CC(=O)Nc2ccc(-n3cnnn3)cc2)CC1 | -1 | -1 | -4 | -7
N#Cc1nc(COc2ccc(Br)cc2)oc1N1CCN(Cc2ccccc2)CC1 | 74* | 1 | 5 | 20
COc1ccc(-n2c(Cc3cccn3C)nnc2SCC(=O)Nc2ccc(Cl)cc2)cc1 | 71* | 3 | 23 | 18
Cc1[nH][nH]c(=O)c1C(c1c(C)[nH][nH]c1=O)c1cn(Cc2ccccc2Cl)c2ccccc12 | -10 | 2 | 28 | 63*
Oc1ccc(CN2CCN(Cc3ccccc3)CC2)c2cccnc12 | -10 | 3 | 100* | -11
SMILES | CHOP inhibitor | RAM inhibit | L major viab | WT yeast gro inh
CCCCn1c(=N)n(CC(O)c2ccccc2)c2ccccc21 (stereo unspecified) | -15 | . | . | .
Cc1cc(NC(=O)C2CCCCC2)nc2c1c(=O)oc1ccccc12 | 51 | 3 | 13 | 81*
Cc1ccc(CN(Cc2ccccc2)C(=S)Nc2ccccc2C)o1 | 41 | 5 | -2 | 3
Cc1ccc(C(OCC(O)CN2CCCCC2CO)c2ccccc2)cc1 (stereo unspecified) | -3 | 1 | 84* | -17
Cc1cccc(C)c1OCC(O)CN1CCN(c2ccccn2)CC1 (stereo unspecified) | 17 | 2 | 1 | -16
COc1cc(/C=N/N2CCOCC2)ccc1OCc1ccc(Cl)cc1 | 8 | 1 | -11 | 14
Cc1c(Cl)cnc(NC(=O)COC(=O)c2cc3c(s2)CCC(C)C3)c1Cl (stereo unspecified) | 59 | 4 | -3 | 4
CCc1ccc(OCCNC(=O)c2ccccc2SCc2ccc(F)cc2)cc1 | 55 | 7 | -2 | -7
CCC(C)NS(=O)(=O)c1ccc(S(=O)(=O)N2CC=C(c3ccc(F)cc3)CC2)cc1 (stereo unspecified) | 60 | 4 | 36 | 4
CC(Sc1ccc(Cl)cc1)C(=O)Nc1ccccc1-c1ccccc1 (stereo unspecified) | 93* | 2 | 10 | 75*
COc1ccc(NC(=S)NC(C)c2ccncc2)cc1OC (stereo unspecified) | 0 | -1 | 7 | 9
CC1CCCCN1CCn1c(=S)[nH]c2cc3c(cc2c1=O)OCO3 (stereo unspecified) | -20 | 1 | 7 | -1
CCN(CC)CCOC(=O)c1ccc(N/C=C(/C#N)c2nc(-c3ccc(OC)c(OC)c3)cs2)cc1 | -22 | . | . | .
Cc1nn(C(=O)c2ccco2)c(C)c1Sc1ccccc1 | 93* | 3 | 0 | 4
Cc1ccc(C)c(NC(=S)NNC(=O)c2csc3c2CCCC3)c1 | 52 | 2 | 1 | 34
O=C(CCOc1ccccc1)Nc1ccc([N+](=O)[O-])cc1 | 10 | 1 | -5 | 4
c1csc(COc2ccccc2CNC2CCCCC2)c1 | -11 | 0 | 81* | 10
CCNc1nc(NC(C)(C)C)nc(N2CCCC2)n1 | 18 | 0 | 80* | 60*
CC(O)CNC(=O)C1CCN(Cc2ccc(OCc3ccccc3)cc2)CC1 (stereo unspecified) | -5 | 2 | 91* | -3
O=C(Nc1ccc2nc3n(c(=O)c2c1)CCCC3)c1ccccc1[N+](=O)[O-] | 20 | 0 | 56* | -1
Cc1ccc(NC2=CC(=O)C(=O)c3ccccc32)cc1 | 12 | 1 | 99* | 65*
Cc1ccc(Cl)cc1NC(=O)N(C)CCO | 8 | . | . | .
CCOC(=O)c1cc2sccc2n1CCCN1C(=O)c2ccccc2C1=O | 48 | 9.0* | 4 | 32
COc1ccc(Nc2nc(OC)nc(N3CCN(c4ccc(OC)cc4)CC3)n2)cc1 | 77* | 2 | -1 | 6
Cc1ccc(N=Cc2c(O)[nH]c3ccccc23)c([N+](=O)[O-])c1 | 0 | 6 | -2 | 10
SMILES | CHOP inhibitor | RAM inhibit | L major viab | WT yeast gro inh
O=[N+]([O-])/C(C(Cl)=C(Cl)Cl)=C(/Sc1ccccc1)N1CCCCC1 | 47 | . | . | .
COC(=O)c1ccc(NC(=O)CSCc2ccccc2C)cc1 | 53 | 1 | 0 | 20
CC(C)(C)N1CSC(=S)N(Cc2ccccc2)C1 | 1 | -1 | 91* | 1
CC(C)NC(=O)CN1CCN(C(=O)CCl)CC1 | -8 | 2 | -7 | -10
CC(=O)c1sc(NC(=O)c2cc(-c3ccccc3)nn2-c2ccccc2)nc1C | -1 | 4 | 19 | 43
Cc1ccc(C2(c3noc(CN(C)Cc4cnn(C)c4)n3)CCCC2)cc1 | 10 | 1 | 6 | 15
CCN1CCCC1CNC(=O)c1cc2c(C)nc3ccccc3c2o1 (stereo unspecified) | . | 0 | 100* | 15
CCOc1ccccc1OCCOCCOc1ccccc1[N+](=O)[O-] | 20 | 1 | -2 | 8

Screens (PubChem)
